Values joined by “and” are separate entries in the source; they are usually repeats but may differ in a detail not shown here. Equal entries are not always repeated. Inconclusive results are not listed. A structure can be active in one record and inactive in another. Active and inactive are the calls of the source. Unless noted, calls come from the whole dose curve; as a rule, active = well fitted curve in the direction sought with a large enough effect in the repeat runs; inconclusive = weak or mixed curves; inactive = no such curve, though single readings can be large; an effect the other way counts as inactive or inconclusive.

Experiment [1] in a line: A CellTox Green Cytotoxicity Assay to monitor cytotoxicity in HEK293 cells - 32 hour (AID 1224881). Note: nearly all actives have a fitted effect of over 40% in size. Put shortly: (§1)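 Fluorescence from a DNA-binding dye excluded by viable cells was measured repeatedly in the same HEK293 wells (600 cells/well) during continuous compound exposure at 37 C. Each assay gives one read point: 0, 8, 16, 24, 32 or 40 h.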
Experiment [2] can be described thus: A CellTox Green Cytotoxicity Assay to monitor cytotoxicity in HepG2 cells - 0 hour (AID 1224882). Note: nearly all actives have a fitted effect of over 35% in size. Put shortly:
(§2)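 Real-time cytotoxicity: fluorescence of a cell-impermeant cyanine dye binding DNA of dead HepG2 cells, measured repeatedly (0–40 h) during compound exposure at 37 C. Cells seeded 600/well with reagent, dosed after 5 h.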

The nature of experiment [3]: A CellTox Green Cytotoxicity Assay to monitor cytotoxicity in HepG2 cells - 32 hour (AID 1224883). Note: nearly all actives have a fitted effect of over 50% in size. Note: potency is the fitted concentration of half-maximal effect. The essentials:
as §2

The nature of experiment [4]: A CellTox Green Cytotoxicity Assay to monitor cytotoxicity in HEK293 cells - 8 hour (AID 1224884). Note: nearly all actives have a fitted effect of over 35% in size. The essentials: as §1
Experiment [5] can be described thus: qHTS RealTime-Glo MT Cell Viability Assay in HEK293 cells - 8 hour (AID 1224887). Note: top concentration of the series differs between compounds; nearly all actives have a fitted effect of over 50% in size. Put shortly: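 Luminescence, which tracks viable cell number through reduction of the prosubstrate to a NanoLuc substrate, was read over continuous 37 C culture. Cells (600/well) were premixed with reagent and rested 5 h before 23 nL of compound in DMSO was pinned.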
Experiment [6] is described as follows: A CellTox Green Cytotoxicity Assay to monitor cytotoxicity in HEK293 cells - 16 hour (AID 1224888). Note: nearly all actives have a fitted effect of over 35% in size. Put shortly:
as §1

Experiment [7] is described as follows: qHTS RealTime-Glo MT Cell Viability Assay in HepG2 cells - 0 hour (AID 1224889). Note: nearly all actives have a fitted effect of over 50% in size. The essentials:
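Real-time, nonlytic viability: 600 HepG2 cells/well mixed with NanoLuc enzyme plus prosubstrate; 5 h settle, compound (DMSO) added by pintool; luminescence monitored over 40 h at 37 C.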

Experiment [8] in a line: qHTS assay to identify small molecule antagonists of the estrogen receptor alpha (ER-alpha) signaling pathway using the BG1 cell line in the presence of 0.1 nM 17-beta-estradiol - cell viability counter screen (AID 1259241). Note: nearly all actives have a fitted effect of over 40% in size. Note: potency is the fitted concentration of half-maximal effect. Put shortly: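 Estradiol-stimulated (0.1 nM) VM7Luc4E2 cells exposed to compounds 22 hr; viability measured by fluorescence of cleaved CellTiter-Fluor substrate after 30 min.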
On the technique in general: Quantitative high-throughput screening tests each substance at several concentrations.

Experiment [9] deals with Estrogen receptor (Homo sapiens) (UniProt P03372). Nature of the experiment: qHTS assay to identify small molecule antagonists of the estrogen receptor alpha (ER-alpha) signaling pathway using the BG1 cell line in the presence of 0.1 nM 17-beta-estradiol (AID 1259244). Note: nearly all actives have a fitted effect of over 50% in size. Note: potency is the fitted concentration of half-maximal effect. Put shortly: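 Luciferase luminescence (ONE-Glo, 30 min at room temperature) was read after 22 hr at 37C exposure to compounds plus 17beta-estradiol at 0.1 nM final. Cells were VM7Luc4E2 with endogenous ER-alpha and an ERE-driven luciferase, pre-cultured 5 days in hormone-depleted medium.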

Experiment [10] in a line: qHTS assay to identify small molecule HDAC inhibitors (AID 1259364). Note: nearly all actives have a fitted effect of over 45% in size. Note: potency is the fitted concentration of half-maximal effect. The essentials:
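Luminescence read after 30 min room-temperature HDAC-Glo incubation measures cellular class I/II HDAC activity. Compounds were applied for 2 hr at 37 C to HCT-116 wild-type cells seeded the day before.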

Experiment [11] can be described thus: qHTS assay to identify small molecule HDAC inhibitors - cell viability counter screen (AID 1259365). Put shortly:
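After overnight seeding at 1,500 cells per well, wild-type HCT-116 cultures took up compounds in DMSO for 2hr at 37 C. Viable cell content came from luminescence with CellTiter-Glo.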

Experiment [12] can be described thus: qHTS assay to identify small molecule agonists of the sonic hedgehog signaling (Shh) pathway - cell viability counter screen (AID 1259366). Note: nearly all actives have a fitted effect of over 50% in size. Note: potency is the fitted concentration of half-maximal effect. Put shortly:
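Same-well cytotoxicity read. Gli1-Luc reporter 3T3 cells; compounds 24hr, 37C/5% CO2; CellTiter-Fluor fluorescence.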

A short description of experiment [13]: qHTS assay to identify small molecule antagonists of the sonic hedgehog signaling (Shh) pathway - cell viability counter screen (AID 1259367). Note: nearly all actives have a fitted effect of over 55% in size. Note: potency is the fitted concentration of half-maximal effect. Put shortly: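 CellTiter-Fluor signal in conditioned medium-stimulated 3T3 Gli1-Luc cells, 23 hr compound exposure, 37C.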
Experiment [14] can be described thus: qHTS RealTime-Glo MT Cell Viability Assay in HEK293 cells - 24 hour (AID 1224886). The essentials:
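Cells + reagent dispensed (600 cells/well, HEK293) → 5 h at 37 C/5% CO2 → 23 nL compound in DMSO pinned → 40 h at 37 C → luminescence read at 0, 8, 16, 24, 32, 40 h.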

Experiment [15] in a line: qHTS assay to identify small molecule antagonists of the androgen receptor (AR) signaling pathway using the MDA cell line in the presence of 0.5 nM R1881 - cell viability counter screen (AID 1259242). Note: nearly all actives have a fitted effect of over 45% in size. The essentials:
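Live-cell protease activity was measured by CellTiter-Fluor fluorescence after 30 min. Before that, MDA-kb2 MMTV-luciferase cells had 16 hr at 37C without CO2, exposed to test compounds and 0.5 nM R1881 final.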

Experiment [16] is described as follows: qHTS assay to identify small molecule agonists of the sonic hedgehog signaling (Shh) pathway (AID 1259368; calls by dose curve;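 note: NIH/3T3-derived 3T3Gli1-Luc cells carrying a stable Gli1-driven firefly luciferase reporter; series mostly up to about 92 µM; nearly all actives have a fitted effect of over 15% in size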). Put shortly:
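Luminescence was read after 30 min at room temperature with luciferase reagent. Before that, 3T3Gli1-Luc cells (NIH/3T3 clone, stable Gli1-Luc reporter; 2,000/well) were exposed to compounds for 24 hr at 37C, 5% CO2, compounds being added 4 hr post-plating.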

A short description of experiment [17]: A CellTox Green Cytotoxicity Assay to monitor cytotoxicity in HepG2 cells - 8 hour (AID 1224890). Note: nearly all actives have a fitted effect of over 45% in size. The essentials: as §2
In experiment [18] the target is Androgen receptor (Homo sapiens) (UniProt P10275). Nature of the experiment: qHTS assay to identify small molecule antagonists of the androgen receptor (AR) signaling pathway using the MDA cell line in the presence of 0.5 nM R1881 (AID 1259243). Note: nearly all actives have a fitted effect of over 50% in size. Note: potency is the fitted concentration of half-maximal effect. Put shortly: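 Luminescent reporter readout (ONE-Glo, 30 min, room temperature) after 16 hr co-treatment of MDA-kb2 cells with test compounds and 0.5 nM R1881 final, at 37C without CO2. The MMTV-driven luciferase responds to both AR and GR.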

Experiment [19] in a line: qHTS assay to identify small molecule phospholipidosis (PLD) inducers (AID 1259344; active = well fitted curve in the direction sought with a large enough effect; an effect the other way counts as inactive or inconclusive). Put shortly: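 Accumulated phospholipid, stained red by LipidTOX during 24 h compound treatment of HepG2 cells at 37 C, is quantified from images as pit number and intensity, normalised per cell using Hoechst-stained nuclei.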

Estrogen receptor (Homo sapiens), sequence (P03372 whole entry, looked up): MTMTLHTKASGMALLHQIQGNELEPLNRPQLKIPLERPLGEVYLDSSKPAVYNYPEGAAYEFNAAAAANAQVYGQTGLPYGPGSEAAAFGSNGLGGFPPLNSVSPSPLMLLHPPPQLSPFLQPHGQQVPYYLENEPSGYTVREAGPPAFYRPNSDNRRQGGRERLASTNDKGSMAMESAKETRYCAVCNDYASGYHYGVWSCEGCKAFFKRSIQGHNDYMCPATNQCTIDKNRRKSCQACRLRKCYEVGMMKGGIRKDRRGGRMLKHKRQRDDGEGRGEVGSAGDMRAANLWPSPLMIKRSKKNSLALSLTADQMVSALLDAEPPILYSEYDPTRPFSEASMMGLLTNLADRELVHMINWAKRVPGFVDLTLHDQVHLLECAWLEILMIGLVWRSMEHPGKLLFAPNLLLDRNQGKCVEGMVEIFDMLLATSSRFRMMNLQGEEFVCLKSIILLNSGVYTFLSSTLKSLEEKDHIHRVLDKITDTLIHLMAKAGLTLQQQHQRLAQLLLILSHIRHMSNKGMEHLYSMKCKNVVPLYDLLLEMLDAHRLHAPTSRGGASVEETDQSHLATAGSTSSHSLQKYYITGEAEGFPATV
Androgen receptor (Homo sapiens), sequence (P10275 whole entry, looked up): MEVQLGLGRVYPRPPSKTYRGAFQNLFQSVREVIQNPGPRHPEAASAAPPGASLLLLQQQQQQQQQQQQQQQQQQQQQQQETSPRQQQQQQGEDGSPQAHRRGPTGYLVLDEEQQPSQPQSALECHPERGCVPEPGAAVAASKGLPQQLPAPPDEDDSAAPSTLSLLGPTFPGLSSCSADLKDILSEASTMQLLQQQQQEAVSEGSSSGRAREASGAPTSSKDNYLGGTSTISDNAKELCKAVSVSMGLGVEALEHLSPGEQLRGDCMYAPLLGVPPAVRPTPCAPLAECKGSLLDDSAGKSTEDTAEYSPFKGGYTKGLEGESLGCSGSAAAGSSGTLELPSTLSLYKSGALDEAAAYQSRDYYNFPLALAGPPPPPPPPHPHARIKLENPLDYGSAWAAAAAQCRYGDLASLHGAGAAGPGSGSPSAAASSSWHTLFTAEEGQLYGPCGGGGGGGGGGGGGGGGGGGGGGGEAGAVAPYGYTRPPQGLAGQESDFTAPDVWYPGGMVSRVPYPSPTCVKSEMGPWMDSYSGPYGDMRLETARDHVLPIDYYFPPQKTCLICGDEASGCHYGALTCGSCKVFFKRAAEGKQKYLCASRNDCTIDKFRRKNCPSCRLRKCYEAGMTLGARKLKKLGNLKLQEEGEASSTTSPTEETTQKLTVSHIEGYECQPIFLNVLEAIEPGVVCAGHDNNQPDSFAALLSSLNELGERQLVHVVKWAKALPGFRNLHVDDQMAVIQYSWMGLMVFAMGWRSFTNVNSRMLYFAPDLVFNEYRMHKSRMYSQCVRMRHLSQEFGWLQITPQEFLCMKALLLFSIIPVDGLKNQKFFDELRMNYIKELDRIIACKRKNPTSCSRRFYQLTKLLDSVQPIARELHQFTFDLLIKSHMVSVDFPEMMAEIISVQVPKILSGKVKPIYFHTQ

Consider `Cn1c(-c2ccccc2)cc(-c2ccccc2)[n+]1C`, for which the Potency entry in [1], in [2], in [3], in experiment [4], in [5] and in experiment [6] was “inactive” each time. Also, the Potency entry in experiment [7], in experiment [8], in [10], in [11], in experiment [12] and in [13] was “inactive” each time. The Potency in experiment [9] was 5.44 µM (active) and 24.3 µM (active).

Consider `CC(O)CN(CC(C)O)CC(C)O` (stereo not drawn), for which the Potency entry in [1], in experiment [2], in [3], in [4], in experiment [14] and in experiment [5] was “inactive” throughout. In addition, the Potency entry in [6], in [7], in experiment [8], in experiment [15], in [10] and in experiment [11] was “inactive” each time. Also, the Potency result in experiment [12], in [13] and in experiment [16] was “inactive” in each case.

Turning to `COc1ccc(O)c(C(C)(C)C)c1`, the Potency result in experiment [1], in experiment [2], in [4], in experiment [14], in experiment [5] and in [6] was “inactive” each time. The Potency result in [7], in experiment [17], in experiment [8], in experiment [15], in experiment [9] and in [10] was “inactive” throughout. For the same compound, the Potency entry in experiment [12] and in experiment [13] was “inactive” throughout.

`CC(C)(C#N)N=NC(C)(C)C#N`: the Potency entry in [1], in experiment [2], in experiment [3], in experiment [4], in [14] and in experiment [5] was “inactive” each time. For the same compound, the Potency entry in [6], in experiment [7], in experiment [17], in experiment [8], in experiment [9] and in [10] was “inactive” in each case. Further, the Potency result in experiment [12], in experiment [13] and in experiment [16] was “inactive” each time.

Take `COP(=S)(OC)SCn1nnc2ccccc2c1=O`: the Potency result in [1], in experiment [2], in [3], in experiment [4], in experiment [6] and in experiment [7] was “inactive” throughout. The Potency result in [8], in [10], in [11], in experiment [12] and in experiment [16] was “inactive” each time. Moreover, in experiment [18], the Potency is 23.9 µM (active) and 17.2 µM (active).

For `Nc1ncn[nH]1`, the Potency entry in experiment [1], in experiment [2], in [3], in [4], in experiment [14] and in [5] was “inactive” throughout. Further, the Potency result in [6], in experiment [7], in experiment [17], in [8], in experiment [10] and in experiment [11] was “inactive” in each case. The Potency entry in [12], in experiment [13] and in [16] was “inactive” each time.

Consider `CCNCC`, for which the Potency result in experiment [1], in [2], in [3], in experiment [4], in experiment [14] and in experiment [5] was “inactive” throughout. Moreover, the Potency result in experiment [6], in [7], in experiment [8], in [15], in [10] and in [11] was “inactive” each time. In addition, the Potency entry in [13] and in experiment [16] was “inactive” each time.

For `O=C(O)CF`, the Potency entry in [1], in experiment [2], in [4], in experiment [14], in experiment [5] and in [6] was “inactive” each time. The Potency entry in experiment [7], in experiment [17], in experiment [8], in experiment [15], in experiment [9] and in experiment [10] was “inactive” each time. Also, the Potency entry in [12], in experiment [13] and in experiment [16] was “inactive” in each case. Further, in experiment [3], the Potency result was “inactive and 19.5 µM (active)”.

In the case of `CC1(C)Cc2cccc(O)c2O1`, the Potency result in experiment [1], in [2], in experiment [3], in experiment [4], in experiment [14] and in experiment [5] was “inactive” each time. The Potency result in experiment [6], in experiment [7], in [8], in experiment [15], in [9] and in experiment [10] was “inactive” in each case. Besides, the Potency entry in experiment [11], in experiment [12], in experiment [13] and in experiment [16] was “inactive” in each case.

On to `CNC(=O)CSP(=S)(OC)OC`, for which the Potency result in [1], in experiment [2], in [3], in [4], in [14] and in experiment [5] was “inactive” throughout. The Potency result in experiment [6], in experiment [7], in [17], in experiment [8], in experiment [15] and in experiment [9] was “inactive” each time. Also, the Potency result in [10], in experiment [11] and in [16] was “inactive” in each case. Further, the Potency in [13] is 28.1 µM (active) and inactive.

Regarding `S=c1[nH]c2ccccc2[nH]1`, the Potency result in experiment [1], in experiment [2], in experiment [4], in experiment [14], in [5] and in [6] was “inactive” throughout. Besides, the Potency result in [7], in [17], in experiment [8], in [15], in experiment [18] and in [10] was “inactive” in each case. In addition, the Potency entry in [11], in experiment [12], in [13] and in [16] was “inactive” in each case. Moreover, the Potency entry in [3] was “inactive and 21.9 µM (active)”.

Turning to `ClCC(Cl)CCl`, the Potency entry in experiment [1], in [2], in experiment [3], in experiment [4], in experiment [14] and in experiment [5] was “inactive” in each case. In addition, the Potency result in [6], in experiment [7], in experiment [8], in experiment [15], in [10] and in experiment [13] was “inactive” each time.

Consider `N#CC(c1ccccc1)c1ccccc1`, for which the Potency entry in [1], in experiment [2], in [3], in experiment [4], in experiment [14] and in [5] was “inactive” throughout. Besides, the Potency result in experiment [6], in experiment [7], in experiment [17], in experiment [8], in experiment [10] and in experiment [13] was “inactive” in each case. Moreover, in experiment [16], the Potency result is “inactive”.

With `CC(C)(O)C#N`, the Potency result in experiment [1], in experiment [2], in experiment [3], in experiment [4], in experiment [14] and in experiment [5] was “inactive” each time. Further, the Potency entry in [6], in experiment [7], in [8], in experiment [15], in [10] and in experiment [11] was “inactive” in each case. For the same compound, the Potency result in [12], in experiment [13] and in [16] was “inactive” in each case.

On to `Cc1cccc(N=Nc2ccc(N(C)C)cc2)c1`, for which the Potency entry in experiment [1], in [2], in experiment [3], in experiment [4], in experiment [6] and in [7] was “inactive” throughout. Further, the Potency entry in experiment [17] and in [9] was “inactive” throughout. The Potency in experiment [8] was 27.3 µM (active); in [10] it was 3.5 µM (active) and 6.86 µM (active); in [12], 35 µM (active).

In the case of `O=C1Nc2ccc(Cl)cc2C(c2ccccc2)=NC1O` (stereo not drawn), the Potency result in [1], in [2], in experiment [3], in experiment [4], in experiment [14] and in experiment [5] was “inactive” each time. Also, the Potency result in [6], in experiment [7], in experiment [17], in experiment [8], in [10] and in experiment [13] was “inactive” throughout. The Potency entry in experiment [16] was “inactive”. Besides, the call in experiment [19] was inactive.

For the origin of these results see PubChem BioAssay (Tox21).
